Assay results as given in the supplement of paper PMC4380459.

The molecules below were run on tubulin (bovine brain) (assay: tubulin polymerization end-point dOD, fold change relative to DMSO vehicle; higher = more polymerization (stabilization)). Conditions: 50 µM; 60 min; 37 °C.
How it was run: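 Plates were warmed to 37°C in a Tecan reader and read at 340 nm every minute for 1 hour. Beforehand, bovine brain tubulin (4 mg/ml in G-PEM buffer containing PIPES pH 6.9, MgCl2, EGTA and GTP) from the Cytoskeleton HTS-Tubulin polymerization kit was assembled on ice with compound at a final 50 μM in 0.5% DMSO in 384-well plates. Each value is the end-point change in optical density, expressed as percent fold change relative to DMSO vehicle, with runs scaled using the means and standard deviations of DMSO and reference-control wells.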
For `CSc1ncc(C(=O)Nc2ccc(Oc3ccc4c(c3)OCO4)cc2)cn1`, the “tubulin polymerization end-point dOD” value was -8.44%. `Cc1cc2nc(/C=C/c3cccnc3)sc2cc1C` was tested, and the “tubulin polymerization end-point dOD” value was -34.3%. `Cc1cnc(C(=O)Nc2ncc(Cc3cccc(C)c3Cl)s2)cn1` was tested, and the “tubulin polymerization end-point dOD” value was -85.7%. With `COc1ccc(/C=N/NC(=O)c2cccc(F)c2)cc1I` the “tubulin polymerization end-point dOD” value was 10.5%. `C=CCOc1ccccc1NC(=O)c1cc(-c2c(C)nn(C)c2C)n[nH]1` was tested, and the “tubulin polymerization end-point dOD” value was -31.9%. For `Cc1cccc2cc(C#N)c(SCC(=O)c3ccc(F)cc3)nc12`, the “tubulin polymerization end-point dOD” value was -11.1%. For `Cc1cccc(Cc2cnc(NC(=O)c3ccc(Br)cc3)s2)c1`, the “tubulin polymerization end-point dOD” value was -17.2%. `CN(C)c1ccc(/C=N/NC(=O)c2cccc(F)c2)cc1` was tested, and the “tubulin polymerization end-point dOD” value was 27.6%. `O=C(NC1=NCCS1)c1sc2cccc(F)c2c1COc1ccccc1` was tested, and the “tubulin polymerization end-point dOD” value was 34.2%. `O=c1[nH]c(/C=C\c2ccccc2)nc2ccccc12` was tested, and the “tubulin polymerization end-point dOD” value was 40.5%. With `CCOc1c(Cl)cc(C(=O)N2CCN(c3cccc(C)c3)CC2)cc1OC` the “tubulin polymerization end-point dOD” value was -52.8%. In the case of `O=C1NC(c2c(-c3ccccc3)[nH]c3ccccc23)Nc2ccccc21` (centres undefined), the “tubulin polymerization end-point dOD” value is reported as -92.1%. For `CC(=O)c1c(C)[nH]c(C(=O)Nc2ccc(N3CCCC3=O)cc2)c1C`, the “tubulin polymerization end-point dOD” value was -9.36%. `CCc1cc2cc3c(cc2nc1SCC(=O)Nc1ccccc1Cl)OCCO3` was tested, and the “tubulin polymerization end-point dOD” value was 11.4%. For `O=C(c1cccnc1N1CCCC1)N1CC=C(c2c[nH]c3ccccc23)CC1`, the “tubulin polymerization end-point dOD” value was -49.4%. In the case of `CCOC(=O)c1[nH]c(C)c(C(=O)c2cc(F)ccc2F)c1C`, the “tubulin polymerization end-point dOD” value is reported as 5.16%. With `COc1ccccc1-n1c(SCC(=O)Nc2nc(C)cs2)nnc1-c1cccnc1` the “tubulin polymerization end-point dOD” value was -51%. `Cc1ccc(Nc2nc(N)nc(CN3C(=O)NC(C)(c4ccccc4)C3=O)n2)cc1` (centres undefined) was tested, and the “tubulin polymerization end-point dOD” value was 48.1%. With `O=C(Nc1ncc(Cc2ccccc2)s1)c1cc(Br)c[nH]1` the “tubulin polymerization end-point dOD” value was 2.89%. `Cc1ccc2cc(C)c3nn(CCNC(=O)c4cccnc4)c(=O)n3c2c1` was tested, and the “tubulin polymerization end-point dOD” value was -40.4%. `O=C(Nc1ccc(N2CCCCCC2)cc1)C1COc2ccccc2C1` (centres undefined) was tested, and the “tubulin polymerization end-point dOD” value was 37.7%. `Cc1cccc(N2CCN(C(=O)c3cc(Cl)ccc3Cl)CC2)c1` was tested, and the “tubulin polymerization end-point dOD” value was -45.7%. In the case of `Cc1cccc2cc3c(N)c(C(=O)Nc4ccccc4N4CCOCC4)sc3nc12`, the “tubulin polymerization end-point dOD” value is reported as 411%. With `Cc1cc2cc3c(cc2nc1SCC(=O)Nc1c(C)cccc1C)OCO3` the “tubulin polymerization end-point dOD” value was 145%. `COc1ccc(CNc2c(-c3ccccc3O)nc3cnccn23)cc1` was tested, and the “tubulin polymerization end-point dOD” value was 0.31%. For `COc1ccc(Cl)cc1NC(=O)C1CCCN1C(=O)Nc1ccccc1OC` (centres undefined), the “tubulin polymerization end-point dOD” value was -2.01%. `COc1cc(C(=O)Nc2ccc3c(c2)Nc2ccccc2CC3)cc(OC)c1OC` was tested, and the “tubulin polymerization end-point dOD” value was -20.1%. With `COc1ccc2cc(CN(Cc3cccs3)C(=O)Nc3ccccc3Cl)c(=O)[nH]c2c1` the “tubulin polymerization end-point dOD” value was -57.2%. For `CCc1cc2cc(OC)ccc2nc1SCC(=O)Nc1ccccc1C`, the “tubulin polymerization end-point dOD” value was 104%.
